# “And” between values parts separate entries of the source, which are not always exact repeats. Equal entries are not always repeated. Records with an inconclusive call do not appear. The source made the active and inactive calls. Unless noted, the limit is not given here; nearly all actives have AC50 up to about 26 µM.
# Columns and labels:
# [1] = viability loss in pontine glioma line – cell-based, SU-DIPG-XVII, MIPE5.0, CellTiter-Glo, qHTS, dose response (AID 1347060); settings: CellTiter-Glo ATP luminescence;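 as to AC50: cells exposed to compound for 48 hours before viability readout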
# [2] = viability loss in pontine glioma line – cell-based, JHH-DIPG-1, MIPE4.0, CellTiter-Glo, qHTS, dose response (AID 1347062; cut-off not given, nearly all actives have AC50 up to about 27 µM;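 as to AC50: cells exposed to compound for two days before readout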); settings: JHH-DIPG-1 viability, CellTiter-Glo ATP luminescence
# [3] = viability loss in pontine glioma line – cell-based, SU-DIPG-IV, MIPE4.0, CellTiter-Glo, qHTS, dose response (AID 1347063; cut-off not given, nearly all actives have AC50 up to about 30 µM;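 also: compound exposure lasted 48 hours before the viability readout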); settings: CellTiter-Glo ATP luminescence
# [4] = viability loss in pontine glioma line – cell-based, SU-DIPG-XXV, MIPE5.0, CellTiter-Glo, qHTS, dose response (AID 1347065); settings: CellTiter-Glo ATP luminescence;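 also: cells exposed to compound for 48 hours before ATP readout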
# [5] = viability loss with induced miR-34 in A549 – imaging, A549 dox-inducible miR-34, nuclei and caspase counts, primary screen (AID 1347080;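 active = compounds whose cell count with miR-34 switched on is under 0.7 times the count with it off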); settings: A549 miR-34 inducible, Hoechst nuclei count, 48 h
# [6] = MELAS cybrid and Rieske KO viability enhancers – cell-based, MELAS cybrids, Rieske KO mouse fibroblasts, CellTiter-Glo, primary screen (AID 1508586;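 active = mean z-score across replicates of 1.96 or higher in either the MELAS or the Rieske mutant cell line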;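 also: z relative to plate mean and SD of compound and empty wells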); settings: low glucose
# [7] = growth inhibition, single agent or in combination, cell-based, chromothripsis tumors, cisplatin or BGB combos (AID 1671449; in the data active = inhibition above about 80%;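 also: cells exposed for 96 hours; 0% = vehicle DMSO and 100% = killing by high DMSO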); settings: LFS_MB_P medulloblastoma cells
# [8] = growth inhibition, single agent and combos, cell-based, chromothripsis tumors, cisplatin or BGB combos (AID 1671450; in the data active = inhibition above about 80%;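 also: cells exposed to compound for four days; 0% = vehicle DMSO and 100% = cell killing by high DMSO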); settings: HDN33 neuroblastoma cells, stronger effect = higher value
# [9] = growth inhibition, single agents and combos, ICB984, cell-based, cisplatin or BGB combos, synergistic combos for chromothripsis tumors (AID 1671451; call rule not given here;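 also: cells exposed for 96 hours before readout; 0% = vehicle DMSO and 100% = killing by high DMSO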); settings: ICB984 medulloblastoma cells, drug combinations, stronger effect = higher value
# [10] = growth inhibition, single agents and combos, HTB85, cell-based, BGB or cisplatin IC20 combos, synergistic combos for chromothripsis tumors (AID 1671453; in the data active = inhibition above about 80%;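 also: cells exposed for 96 hours before readout; 0% = vehicle DMSO and 100% = high DMSO killing control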); settings: HTB85 osteosarcoma cells, drug combinations, stronger effect = higher value
# [11] = growth inhibition, MDA-MB-436, cell-based, BGB or cisplatin combos, synergistic combos for chromothripsis tumors (AID 1671458; call rule not given here;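 also: cells exposed for 96 hours; 0% = vehicle DMSO and 100% = killing by high DMSO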); settings: MDA-MB-436 breast carcinoma growth inhibition, drug combinations, stronger effect = higher value
# [12] = BT084 cell growth, single and combined drugs, ICGC_MB145, cisplatin and BGB IC40 combos (AID 1671461; in the data active = inhibition above about 80%;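 also: cells exposed to drugs for 96 hours; 0% = vehicle DMSO and 100% = high DMSO full killing control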); settings: BT084 medulloblastoma cells, drug combinations, stronger effect = higher value
# [13] = RCMB18 cell growth, single agent and combined, cisplatin and BGB IC40 combos (AID 1671462; in the data active = inhibition above about 80%;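 also: cells exposed to compound for four days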); settings: RCMB18 medulloblastoma cells, stronger effect = higher value
# [14] = CRL1545 cell growth, single agent and combined, cisplatin and BGB IC20 combos (AID 1671464; in the data active = inhibition above about 80%;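 also: cells exposed to compound for 96 hours before readout; 0% = vehicle DMSO and 100% = high DMSO killing control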); settings: CRL1545 osteosarcoma cells, stronger effect = higher value
# [15] = viability loss in pontine glioma line – cell-based, SU-DIPG-XIII, MIPE5.0, CellTiter-Glo, qHTS, dose response (AID 1347064; cut-off not given, nearly all actives have AC50 up to about 23 µM;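 also: cells exposed to compound for 48 hours before the viability read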); settings: CellTiter-Glo ATP luminescence
# [16] = growth inhibition of DIPG cells – cell-based, MIPE4.0 library, CellTiter-Glo luminescence, qHTS (AID 1347066; cut-off not given, nearly all actives have AC50 up to about 30 µM;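 also: cells exposed to compound for 48 hours before readout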); settings: SU-DIPG-VI viability, CellTiter-Glo ATP luminescence
# [17] = JHH-DIPG-1 glioma cell viability, MIPE5.0 library, CellTiter-Glo luminescence, qHTS (AID 1347067); settings: JHH-DIPG-1 glioma viability, CellTiter-Glo ATP luminescence;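 also: cells exposed to compound for 48 hours before readout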
# [18] = growth inhibition of DIPG cells – cell-based, MIPE5.0 library, qHTS (AID 1347068; cut-off not given, nearly all actives have IC50 up to about 30 µM;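 as to IC50: cells exposed to compound for 48 hours before viability readout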); settings: SU-DIPG-XXV viability
# [19] = stronger effect = lower value, cell number ratio, induced over uninduced
# [20] = measured here: relative caspase fold change +Dox/-Dox
# [21] = measured here: total cells with miR-34 induction, stronger effect = lower value
# [22] = measured here: total cells without miR-34 induction
# [23] = MELAS cybrid survival, CellTiter-Glo 48 h, stronger effect = higher value
# [24] = Rieske KO mouse fibroblast survival, CellTiter-Glo 72 h
# [25] = measured here: with BGB IC20 combination, at 0.5 µM
# [26] = measured here: with cisplatin IC20 combination, at 0.5 µM
compound,measurement,setting,value
CN(C)CCN1C(=O)c2cccc3cc(N)cc(c23)C1=O,AC50,[1],20.9 µM (active)
same,AC50,[2],23.5 µM (active)
same,AC50,[3],18.7 µM (active)
same,AC50,[4],18.6 µM (active)
same,fold change,[5]; [19],1.2 (inactive)
same,fold change,[5]; [20],0.74
same,cell count,[5]; [21],1750
same,cell count,[5]; [22],1460
same,z-score,[6]; [23],-0.14 (inactive)
same,z-score,[6]; [24],-0.182
same,inhibition,"[7]; at 0.5 µM, stronger effect = higher value",-4.37% (inactive)
same,inhibition,"[7]; measured here: combination with BGB IC20, at 0.005 µM",-27.8%
same,inhibition,"[7]; measured here: combination with BGB IC40, at 0.005 µM",-17.6%
same,inhibition,"[7]; measured here: combination with BGB IC40, at 0.05 µM",-30.5%
same,inhibition,"[7]; measured here: combination with cisplatin, at 0.5 µM, stronger effect = higher value",-36.3%
same,inhibition,"[7]; measured here: combination with cisplatin, at 5 µM, stronger effect = higher value",4.24%
same,inhibition,"[8]; BGB combo, at 5 µM",41.4%
same,inhibition,[8]; at 0.5 µM,-23.5% (inactive)
same,inhibition,"[8]; cisplatin combo, at 5 µM",48.1%
same,inhibition,[8]; [25],-27.7%
same,inhibition,[8]; [26],-18.1%
same,inhibition,"[8]; single agent, at 5 µM",62.5%
same,inhibition,"[9]; BGB IC20 combo, at 0.005 µM",-11.5%
same,inhibition,"[9]; BGB IC40 combo, at 0.005 µM",-22.2%
same,inhibition,"[9]; BGB IC40 combo, at 0.05 µM",-11.5%
same,inhibition,[9]; at 0.5 µM,-22.6% (inactive)
same,inhibition,"[9]; cisplatin combo, at 0.05 µM",-15.5%
same,inhibition,"[9]; cisplatin combo, at 0.5 µM",-16.6%
same,inhibition,"[9]; cisplatin combo, at 5 µM",-25.7%
same,inhibition,"[9]; measured here: 5 uM single agent, at 5 µM",-8.29%
same,inhibition,[10]; at 0.5 µM,-12.9% (inactive)
same,inhibition,"[10]; measured here: with BGB IC20, at 0.5 µM",-26.5%
same,inhibition,"[10]; measured here: with BGB IC20, at 5 µM",10.3%
same,inhibition,"[10]; measured here: with cisplatin IC20, at 0.5 µM",-16.4%
same,inhibition,"[10]; measured here: with cisplatin IC20, at 5 µM",6%
same,inhibition,"[10]; single agent, at 5 µM",33.7%
same,inhibition,[11]; at 0.5 µM,-8.14% (inactive)
same,inhibition,"[11]; measured here: BGB combination, at 0.5 µM",-8.98%
same,inhibition,"[11]; measured here: BGB combination, at 5 µM",10.1%
same,inhibition,"[11]; measured here: cisplatin combination, at 0.5 µM",-20.8%
same,inhibition,"[11]; measured here: cisplatin combination, at 5 µM",21.8%
same,inhibition,[12]; at 0.5 µM,-6.16% (inactive)
same,inhibition,"[12]; cisplatin combination, at 0.5 µM",-21.8%
same,inhibition,"[12]; cisplatin combination, at 5 µM",-12.3%
same,inhibition,"[12]; measured here: BGB IC40 combination 0.05 uM, at 0.05 µM",-42.3%
same,inhibition,"[12]; single agent, at 5 µM",-40.8%
same,inhibition,[13]; at 0.5 µM,-2.53% (inactive)
same,inhibition,"[13]; cisplatin combo, at 5 µM",-21%
same,inhibition,"[13]; measured here: BGB IC40 combination, at 0.05 µM",-28.2%
same,inhibition,"[13]; measured here: combination with cisplatin, at 0.5 µM",2.14%
same,inhibition,"[13]; single agent, at 5 µM",-32.9%
same,inhibition,[14]; at 0.5 µM,-31.5% (inactive)
same,inhibition,[14]; [25],-17.6%
same,inhibition,[14]; [26],-40.7%
same,inhibition,"[14]; single agent, at 0.05 µM",-14.5%
same,inhibition,"[14]; single agent, at 5 µM",59.5%
CC/C(=C(/c1ccc(O)cc1)c1ccc(OCCNC)cc1)c1ccccc1,AC50,[1],2.63 µM (active)
same,AC50,[2],23.5 µM (active)
same,AC50,[15],9.34 µM (active)
same,AC50,[4],3.32 µM (active)
same,AC50,[16],26.4 µM (active)
O=C(c1ccc(/C=C/c2n[nH]c3ccccc23)cc1)N1CCNCC1,AC50,[1],5.9 µM (active)
same,AC50,[2],23.5 µM (active)
same,AC50,[15],8.33 µM (active)
same,AC50,[4],4.68 µM (active)
Cc1ccc(S(=O)(=O)OCC(=O)Nc2ccc(C(=O)O)c(O)c2)cc1,outcome,[1],inactive
same,outcome,[2],inactive
same,outcome,[3],inactive
same,outcome,[4],inactive
same,outcome,[16],inactive
same,outcome,[17],inactive
same,outcome,[18],inactive
same,fold change,[5]; [19],0.894 (inactive)
same,fold change,[5]; [20],0.798
same,cell count,[5]; [21],6690
same,cell count,[5]; [22],7480
same,z-score,[6]; [23],-0.344 (inactive)
same,z-score,[6]; [24],0.295
CC(=O)OCC(=O)[C@@]1(O)[C@H](C)C[C@H]2[C@@H]3C=C(C)C4=Cc5c(cnn5-c5ccccc5)C[C@]4(C)[C@H]3[C@@H](O)C[C@@]21C,AC50,[1],20.9 µM (active)
same,AC50,[2],9.35 µM (active)
same,AC50,[3],5.26 µM (active)
same,AC50,[4],23.5 µM (active)
same,AC50,[16],26.4 µM (active)
same,outcome,[18],inactive
COc1ccc(F)c(F)c1C(=O)c1cnc(NC2CCN(S(C)(=O)=O)CC2)nc1N,AC50,[1],1.86 µM (active)
same,AC50,[2],2.64 µM (active)
same,AC50,[3],1.18 µM (active)
same,AC50,[4],2.09 µM (active)
same,outcome,[16],inactive
same,AC50,[17],3.72 µM (active)
same,IC50,[18],1.86 µM (active)
same,fold change,[5]; [19],0.981 (inactive)
same,fold change,[5]; [20],0.805
same,cell count,[5]; [21],1740
same,cell count,[5]; [22],1770
same,z-score,[6]; [23],2.86 (active)
same,z-score,[6]; [24],-3.07
CCCCCCCCCCCC(CC1OC(=O)C1CCCCCC)OC(=O)C(CC(C)C)NC=O (centres undefined),outcome,[1],inactive
same,outcome,[2],inactive
same,outcome,[3],inactive
same,outcome,[16],inactive
same,outcome,[17],inactive
same,outcome,[18],inactive
same,fold change,[5]; [19],0.897 (inactive) and 0.881 (inactive)
same,fold change,[5]; [20],2.53 and 0.818
same,cell count,[5]; [21],9250 and 6710
same,cell count,[5]; [22],10300 and 7610
same,z-score,[6]; [23],1.14 (inactive)
same,z-score,[6]; [24],-1.74
